A selection: hits, their analogues and other compounds. The true share with any hit is near 21%.
Shiga toxin inh: inhibitors of Shiga toxin in Vero cells | Vero cells, Shiga toxin protein synthesis inhibition reporter | inhibition, % at 38.7 µM | actives 9.2% (n = 290,000) | AID 2315; in the data active means inhibition mostly above about 28%, no sharp cut-off; inactive means mostly below about 43%; further: 0% is about no effect
HCMV inh: inhibitors of human cytomegalovirus; HFF cells, HCMV-luciferase reporter, 72 h; hits give low values; activity change, negative = inhibition, % at 57.5 µM; actives 4.5% (n = 410,000); AID 1259415; in the data active means activity change below about -60%; inconclusive means no clear call, values can overlap the other calls; inactive means above about -39%; further: on the % scale 0 is the no-effect control and ±100 the full control effect
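Human foreskin fibroblasts infected with luciferase-reporter HCMV at MOI 1 PFU/cell, compounds at two doses. Luciferase measured 72 h post infection; normalized to buffer-only basal and Salinomycin (10uM) controls.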
Pf growth 48h: inhibits P. falciparum growth in the first generation, 48 h. P. falciparum luciferase growth in erythrocytes, 48 h. Potency, µM (doses to about 28.7 µM), for inactives: at the highest dose activity change, negative = inhibition, usual class: inhibitors. actives 5.9% (n = 310,000). AID 504832; further: potency means the concentration at half of the fitted maximal effect; on the % scale 0 is the no-effect control and ±100 the full control effect
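Parasite viability was followed by luminescence of a genomically integrated firefly luciferase. Cultures held 0.1% parasitemia at 2% hematocrit (final), incubated under 5% CO2 at 37 C.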
CHX counter: counter-screen hit for Shiga toxin inhibitors, cycloheximide | cell reporter, cycloheximide protein synthesis inhibition counterscreen | max response, % | actives 12% (n = 300,000) | AID 2314; in the data active means max response mostly above about 13%, no sharp cut-off; inactive means mostly below about 14%; further: read at 38.3 µM for the half of the compounds with a filed dose; 0% is about no effect
Pf growth 96h: inhibits malaria parasite growth, 96 h; P. falciparum luciferase reporter growth, 96 h; Potency, µM (highest dose often 28.7 µM), without a hit: at the top dose activity change, negative = inhibition, usual class: inhibitors; actives 6.9% (n = 320,000); AID 504834; further: potency means the concentration at half of the fitted maximal effect; on the % scale 0 is the no-effect control and ±100 the full control effect
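P. falciparum expressing integrated firefly luciferase grown in erythrocytes (2% hematocrit, 0.05% parasitemia final) with compounds for 96 hours at 37 C, 5% CO2. Growth inhibition read as loss of luminescence after adding luciferase detection reagent.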
HCV inh: inhibitors of hepatitis C virus infection. Huh7.5.1 HCVcc-Cre infection, luciferase reporter, 44 h. Potency, µM (top dose mostly 41.8 µM), without a hit: at the top dose activity change, negative = inhibition, hits mostly inhibitors. actives 3.4% (n = 340,000); further: potency means the concentration at half of the fitted maximal effect; on the % scale 0 is the no-effect control and ±100 the full control effect
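Antiviral activity was scored by luciferase reporter output from cells infected with HCVcc-Cre (~0.5 moi) in presence of compound, 44 h infection period, cells seeded 1,000/well 4 h prior.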
An asterisk follows results filed as active; ! = not confirmed by another sample; [ ] = remark or other dose. Unless noted, the call rests on the fitted dose curve; in most records, active means well fitted inhibition curve with a large enough effect; inconclusive means small, poorly fitted or top-dose-only effect, or another doubt; inactive means no such curve, though single readings can be large or run the other way.

C#CCSc1nc(=O)c2cccnc2n1-c1ccc(C)cc1 was read as Shiga toxin inh 7, HCMV inh inconclusive, Pf growth 48h inconclusive, CHX counter -2, Pf growth 96h inconclusive and HCV inh 1%.
Screening CCOCCCNC(=O)c1ccc2c(=O)n(CCc3ccc(OC)c(OC)c3)c(=O)[nH]c2c1 returned HCMV inh 1.
`COc1ccc(C=NNC(=O)CCCC(=O)NN=Cc2ccc(OC)c(OC)c2)cc1OC` gave HCMV inh -29 and HCV inh 34%.
Screening Cc1sc2ncnc(Sc3nnc4sc5ccccc5n34)c2c1C returned Shiga toxin inh -4, Pf growth 48h 2.9µM*, CHX counter -1, Pf growth 96h inconclusive and HCV inh 0%.
N#Cc1ccc(-c2ccco2)nc1SCC(=O)c1ccc(Cl)cc1 was read as Shiga toxin inh 35, HCMV inh -34, Pf growth 48h 1%, CHX counter -2, Pf growth 96h 9%[5.75 µM] and HCV inh 4.5µM*.
`N=c1c2c(-c3ccccc3)c(-c3ccccc3)n(Cc3ccccc3)c2ncn1CCO` gave Shiga toxin inh -8, HCMV inh inconclusive, Pf growth 48h 4.1µM*, CHX counter -10, Pf growth 96h inconclusive and HCV inh inconclusive.
Screening O=S(=O)(NC1CCc2ccccc21)c1ccc(S(=O)(=O)N2CCCC2)cc1 (centres undefined) returned Shiga toxin inh -6, HCMV inh 5, Pf growth 48h inconclusive, CHX counter -4, Pf growth 96h inconclusive and HCV inh 11µM*.
Screening CC(C)CNc1nc(Br)cnc1N returned HCMV inh 39.
For CC1(OC(=O)C2CCCC2)C(=O)C=C2C=C(c3ccsc3)N(Cc3ccco3)C=C2C1=O (centres undefined) the results were Shiga toxin inh 29, Pf growth 48h 12µM*, CHX counter 0, Pf growth 96h 13µM* and HCV inh 13%.
Screening COc1cc(C(=O)Nc2nc3ccc(C)cc3s2)ccc1OCc1c(C)noc1C returned Shiga toxin inh 76*, HCMV inh -16, Pf growth 48h -12%, CHX counter 62*, Pf growth 96h 6% and HCV inh inconclusive.
Screening CC[n+]1ccc(C)c2cc(P(=O)(c3ccccc3)c3ccccc3)ccc21 returned Shiga toxin inh -7, HCMV inh 0, Pf growth 48h 13µM*, CHX counter -2, Pf growth 96h inconclusive and HCV inh -20%.
`OC(c1ccccc1)c1ncc(-c2ccccc2Cl)[nH]1` (centres undefined) gave HCMV inh 66.
For CCOC(=O)c1c(Nc2ccc(Cl)cc2)sc(/C=C2\C=Nc3ccccc32)c1O the results were Shiga toxin inh -7, HCMV inh -73*!, Pf growth 48h 4.1µM*, CHX counter -4 and HCV inh inconclusive.
N#CC1=C(N)N(c2ncn[nH]2)C2=C(C(=O)CCC2)C1c1ccccc1 (centres undefined) was read as Shiga toxin inh -3, HCMV inh 10, Pf growth 48h inconclusive, CHX counter -1, Pf growth 96h 22% and HCV inh 7%.
`O=C1COc2ccc(S(=O)(=O)N3CCN(c4ccccc4)CC3)cc2N1` gave Shiga toxin inh -6, HCMV inh -18, Pf growth 48h -1%, CHX counter -11, Pf growth 96h inconclusive and HCV inh 15%.
COC(=O)c1sccc1S(=O)(=O)Nc1ccc(C)cc1 was read as Shiga toxin inh 2, HCMV inh -5, Pf growth 48h 15%, CHX counter 16*, Pf growth 96h -21% and HCV inh 14%.
For Cc1ccc(S(=O)Cc2ccc(C(=O)NCc3ccc(OC(C)C)cc3)o2)cc1 (centres undefined) the results were HCMV inh -19.
For O=C(CN1CCCC1)Nc1cc(C(F)(F)F)ccc1Cl the results were Shiga toxin inh -3, HCMV inh 1, Pf growth 48h -21%, CHX counter 9, Pf growth 96h -1% and HCV inh 5%.
Screening CN(C)CCCSc1nc2ccccc2s1 returned Shiga toxin inh 68*, HCMV inh 97, Pf growth 48h 95%, CHX counter 23*, Pf growth 96h 58% and HCV inh 2%.
`CCc1ccc(NC(=O)C(C)OC(=O)c2ccc(NS(=O)(=O)c3ccc(C)c([N+](=O)[O-])c3)cc2)cc1` (centres undefined) gave Shiga toxin inh 9, HCMV inh 62, Pf growth 48h 1%, CHX counter 4, Pf growth 96h -13% and HCV inh 11µM*.
Cc1ccccc1N1CCN(S(=O)(=O)CC23CCC(CC2=O)C3(C)C)CC1 (centres undefined) was read as Shiga toxin inh -8, HCMV inh -9, Pf growth 48h inconclusive, CHX counter -2, Pf growth 96h inconclusive and HCV inh -21%.
O=C1CCCC(=O)N1c1ccc(Oc2ccc(Cl)cc2)cc1 was read as Shiga toxin inh 41*, HCMV inh -32, Pf growth 48h 18%, CHX counter 22*, Pf growth 96h 19% and HCV inh 12%.
`Cc1cccc(C(=O)N2CCCC(CCC(=O)N3CCN(c4ccccn4)CC3)C2)c1C` (centres undefined) gave Shiga toxin inh 2, HCMV inh -86*, Pf growth 48h inconclusive, CHX counter -1, Pf growth 96h 6% and HCV inh inconclusive.
`CC(=O)C1=C(C)NC(=O)NC1c1cccc(O)c1` (centres undefined) gave Shiga toxin inh -13, HCMV inh -1, Pf growth 48h -8%, CHX counter 0, Pf growth 96h 4% and HCV inh 9%.
Screening CCOc1ccccc1CNC(=O)CCCn1c(=O)c2cccn2c2ccc(F)cc21 returned HCMV inh 33.
Screening Nc1c(C(=O)Nc2cccc(C(F)(F)F)c2)c2ccccn2c1C(=O)c1ccccc1 returned HCMV inh 2.
CN(CC(=O)Nc1ccccc1Cl)C(=O)c1cc(C2CC2)nn1-c1ccccc1 was read as HCMV inh -18, Pf growth 48h -1%, Pf growth 96h 14% and HCV inh -14%.
For CC(=O)c1ccc(N2CCN(CC(=O)N(CC(C)C)c3c(N)n(CC(C)C)c(=O)[nH]c3=O)CC2)cc1 the results were Shiga toxin inh -9, HCMV inh 7, Pf growth 48h -18%, CHX counter 12*, Pf growth 96h -18% and HCV inh 16%.
